# According to PMC4336329 (PLoS ONE, 2015):
# The whole screen tested about 310,000 compounds, of which about 14,000 (4.5%) showed an effect of 50% or more. Effects have a minus sign here. What follows is part of a selection rich in strong results, with near analogues and random picks from the rest.
# Molecular target: human ether-à-go-go-related gene (hERG) potassium channel (human, UniProt Q12809)
# Assay: primary screen, population patch clamp on CHO cells stably expressing hERG; higher = less effect of the substance
# 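Also: peak tail current of the secondary pulse compared with the same well before compound.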
# human ether-à-go-go-related gene (hERG) potassium channel, sequence (Q12809 whole entry, looked up): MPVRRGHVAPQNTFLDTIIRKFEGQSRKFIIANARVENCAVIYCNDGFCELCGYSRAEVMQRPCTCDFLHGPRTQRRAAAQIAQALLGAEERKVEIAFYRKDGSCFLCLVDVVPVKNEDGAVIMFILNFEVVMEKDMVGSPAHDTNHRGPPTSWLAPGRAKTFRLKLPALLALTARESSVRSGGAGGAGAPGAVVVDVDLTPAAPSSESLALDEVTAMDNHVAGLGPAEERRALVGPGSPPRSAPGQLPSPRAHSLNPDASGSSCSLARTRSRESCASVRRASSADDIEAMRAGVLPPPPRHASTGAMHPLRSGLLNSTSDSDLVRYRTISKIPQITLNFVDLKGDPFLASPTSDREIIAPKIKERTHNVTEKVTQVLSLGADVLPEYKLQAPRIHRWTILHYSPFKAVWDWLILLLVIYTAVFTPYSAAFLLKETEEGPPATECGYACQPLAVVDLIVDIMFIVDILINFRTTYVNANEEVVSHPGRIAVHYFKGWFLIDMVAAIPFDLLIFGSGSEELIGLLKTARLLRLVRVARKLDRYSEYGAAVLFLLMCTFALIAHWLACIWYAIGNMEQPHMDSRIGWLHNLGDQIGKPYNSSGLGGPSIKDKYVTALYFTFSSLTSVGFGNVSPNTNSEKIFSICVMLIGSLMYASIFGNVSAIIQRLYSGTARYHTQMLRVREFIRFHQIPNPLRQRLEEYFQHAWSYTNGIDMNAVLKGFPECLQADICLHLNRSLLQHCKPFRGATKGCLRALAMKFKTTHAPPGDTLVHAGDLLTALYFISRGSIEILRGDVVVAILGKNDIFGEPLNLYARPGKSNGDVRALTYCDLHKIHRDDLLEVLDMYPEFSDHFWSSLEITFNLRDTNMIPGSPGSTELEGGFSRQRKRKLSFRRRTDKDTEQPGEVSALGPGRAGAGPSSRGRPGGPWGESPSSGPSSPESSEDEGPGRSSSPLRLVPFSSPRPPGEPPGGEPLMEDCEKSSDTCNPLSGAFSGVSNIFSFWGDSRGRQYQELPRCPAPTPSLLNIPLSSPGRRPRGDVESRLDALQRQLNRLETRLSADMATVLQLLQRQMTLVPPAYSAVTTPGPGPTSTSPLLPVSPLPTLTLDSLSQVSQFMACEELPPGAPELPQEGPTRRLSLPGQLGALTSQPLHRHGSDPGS
row,Structure (SMILES),"hERG current change (%, negative = inhibition) at 10uM [%]"
1,O=C(c1ccc2nc3ccc(Cl)cc3c(=O)n2c1)N1CCOCC1,-55.3
2,COc1ccccc1C(=O)NCCC(=O)N(C)CC(=O)Nc1ccc(Cl)cc1,-31.9
3,Cc1ccc(S(=O)(=O)Nc2ccccc2/C=N/c2nc3ccccc3n2C)cc1,-13.5
4,COC(=O)C1C(=O)C2=C(CC1C)NC(=O)CC2c1cccc(C)c1 (centres unmarked),-12.6
5,CCN(C(=O)c1cc2c(=O)[nH]c3ccc(C)cc3c2s1)c1ccc(OC)cc1,9.09
6,Cc1cc(C)nc(/N=C(\N)Nc2ccc(OCc3ccccc3)cc2)n1,-78.2
7,Cn1c(-c2cccc([N+](=O)[O-])c2)cnc1NCc1cccc(F)c1.O=C(O)C(=O)O,-54.1
8,Cc1ccc(/C=N/Nc2ccc(Cl)c(C(=O)O)c2)s1,10
9,COCC(=O)Nc1nnc(SCC(=O)N2C(C)CCCC2C)s1 (centres unmarked),15.2
10,COc1cccc(NC(=O)N2CCC(N3CCCCC3)CC2)c1,-7.99
11,CCCCn1c(-c2ccco2)n[nH]c1=S,16.9
12,CN1CCc2c(C#N)c(N3CCOCC3)nc(NCC3CCCO3)c2C1 (centres unmarked),11.5
13,O=C(CNC(=O)C1COc2ccccc2O1)N/N=C/c1cc(Br)c(O)c(Br)c1 (centres unmarked),-7.99
14,CCOc1ccc(CCNC(=O)COC(=O)/C=C/c2ccco2)cc1OCC,12.9
15,COc1ccc(C(=O)COC(=O)Cn2cnc3c2c(=O)n(C)c(=O)n3C)c(OC)c1,3.76
16,O=C1CC2(CCN(C(=O)C3CC(=O)N(c4ccc(F)cc4)C3)CC2)Oc2ccccc21 (centres unmarked),-78.7
17,CCc1ccccc1NC(=S)N(CCc1ccncc1)C(C)C,-29.6
18,O=C(c1cc(C2CC2)nn1-c1ccccc1)N1CCN(Cc2c(F)cccc2Cl)CC1,-36.6
19,COc1ccc(CCC(=O)N(C)CC(=O)Nc2ccc(Cl)c(C(F)(F)F)c2)cc1,22.2
20,COc1ccc(/C=N/n2cnc3c(sc(=S)n3-c3ccccc3)c2=O)cc1,13.4
21,O=C1CC(C(=O)N2CCN(c3ccc(F)cc3)CC2)CN1CCc1ccccc1 (centres unmarked),-50.5
22,O=C1C2CCCCN2C(=O)N1CCCN1CCN(c2ccc(F)cc2)CC1 (centres unmarked),-34.8

row,Structure (SMILES),"hERG current change (%, negative = inhibition) at 10uM [%]"
1,C/C(=N/OCC(=O)NCCCCCCNC(=O)CO/N=C(/C)c1cccs1)c1cccs1,-20.8
2,COc1ccc(OCCN2CCN(C3CC(=O)N(CCC(C)C)C3=O)CC2)cc1 (centres unmarked),-63.4
3,O=C(c1ccncc1)N1CCN(S(=O)(=O)c2cccc(F)c2)CC1,7.6
4,O=C(COC(=O)c1ccc(F)cc1F)Nc1ncccn1,-3.24
5,O=C(Cn1nc2sc3ccccc3n2c(=O)c1=O)c1cccs1,7.63
6,Cc1ccc(/C=C/C(=O)OCC(=O)NCc2ccc(Cl)cc2)o1,-13.9
7,CCOC(=O)c1c(NC(=O)c2ccccc2C(=O)O)sc2c1CCC2,-1.15
8,CCCCOC(=O)C1=C(C)NC(=O)NC1c1ccc(N(C)C)cc1 (centres unmarked),21.7
9,CCOc1ccc(C(CC(=O)O)NC(=O)COc2ccccc2OC)cc1OC (centres unmarked),26.4
10,COc1ccc(NC(=O)c2sc3ncnc(N4CCN(c5ccccn5)CC4)c3c2C)cc1Cl,-23
11,COc1ccc(C(=O)CNc2ccccc2Br)cc1,18.8
12,C/C(=N\OC(=O)c1c(-c2ccccc2Cl)noc1C)c1nccs1,-2.44
13,COc1ccc(O)c(CN2CCCC(C(=O)Nc3cccc(-n4cccn4)c3)C2)c1 (centres unmarked),-14.9
14,Cc1cc(C(=O)N2CCCC(N3CCN(c4cccc(C(F)(F)F)c4)CC3)C2)n[nH]1 (centres unmarked),-53.2
15,CCN(CC1CCCN(CCc2cccc(F)c2)C1)C(=O)c1cc2ccccc2o1 (centres unmarked),-79.6
16,COc1cc(OC)c(NC(=O)CN(C)S(=O)(=O)c2ccc3[nH]c(=O)oc3c2)cc1Cl,3.44
17,Cc1nn2c(NCc3cccnc3)c3c(nc2c1-c1ccccc1)CCC3,-34.2
18,NS(=O)(=O)c1ccc(CCNC(=O)CCc2nc3sc4c(c3c(=O)[nH]2)CCCC4)cc1,17.6
19,Cc1cc(OCC(=O)N[C@H](C(=O)O)c2ccccc2)c2c3c(c(=O)oc2c1)CCC3,12.1
20,O=C(CCC(=O)Nc1ccccc1)N/N=C/C=C/c1ccccc1,32.1
21,CC(C)CN1CCN(Cc2cccn2-c2ccc(Cl)cn2)CC1CCO (centres unmarked),-64.6
22,CCN1CCN(c2c(Cl)cccc2NC(=O)c2cc3ccccc3o2)CC1,-23.4
